IDH1 R132H inh = blocks human mutant IDH1 R132H enzyme. 0.093% of 390,000 active. Potency, µM (highest dose often 76.6 µM), for inactives: at the highest dose activity change, negative = inhibition, most hits filed as inhibitors. AID 602179. IDH1-R132H enzyme, NADPH consumption, diaphorase/resazurin fluorescence; also: potency is read from the fitted curve at half-maximal effect; % is scaled to controls: 0 for no effect and ±100 for the full control effect; nearly all actives have a fitted effect of over 65% in size
Target sequence (O75874 whole entry R132H, stated change not applied): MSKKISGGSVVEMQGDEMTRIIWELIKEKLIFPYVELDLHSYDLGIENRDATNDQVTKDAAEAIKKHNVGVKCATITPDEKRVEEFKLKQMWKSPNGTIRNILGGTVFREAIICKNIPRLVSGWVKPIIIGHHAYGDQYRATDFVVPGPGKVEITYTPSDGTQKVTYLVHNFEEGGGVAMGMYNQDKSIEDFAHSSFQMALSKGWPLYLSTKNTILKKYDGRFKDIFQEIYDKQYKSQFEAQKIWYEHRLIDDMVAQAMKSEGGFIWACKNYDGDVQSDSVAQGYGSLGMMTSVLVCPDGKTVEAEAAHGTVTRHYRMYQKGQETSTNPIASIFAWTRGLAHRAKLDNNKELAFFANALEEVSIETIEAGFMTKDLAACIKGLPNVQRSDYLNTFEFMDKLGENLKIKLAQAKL
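IDH1-R132H (0.5 ug/mL dispensed) in pH 7.5 Tris buffer was preincubated 30 min with compound, then given a substrate mix of 0.016 mM NADPH and 2 mM alpha-KG for 80 min at room temperature; remaining NADPH was read by diaphorase/resazurin fluorescence.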
TGFb SMAD3 inh = blocks TGF-b signaling | HepG2 CAGA-GFP TGF-b/SMAD3 reporter, GFP fluorescence, 18 h; TGF-beta stimulated, 500 pg/mL final | Potency, µM (top dose mostly 46.1 µM), for inactives: at the top dose activity, negative = inhibition, actives largely listed as inhibitors | 1.2% of 410,000 active; also: potency is read from the fitted curve at half-maximal effect; % is scaled to controls: 0 for no effect and ±100 for the full control effect; nearly all actives have a fitted effect of over 65% in size
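GFP signal (ex488/em500-530) from TGF-beta-stimulated HEPG2 CAGA-GFP cells, 500 pg/mL final, 18 h at 37 degrees C in DMEM plus 1% FBS, normalized to unstimulated and DMSO-stimulated controls.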
LDHA block = inhibitors of human lactate dehydrogenase A. P00338. 0.15% of 480,000 active. activity change, % (values are at about 110 or 230 µM). AID 1347041. purified LDHA, NADH/diaphorase-resazurin fluorescence; active compounds read low; in the data active = activity change below about -30%; inconclusive = mostly about -25% to -30%;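 also: plate controls were DMSO wells for no effect and wells without enzyme for full effect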
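Remaining NADH was detected by diaphorase (0.133 mg/mL) converting 37 µM resazurin to fluorescent resorufin, read at 0 and 20 minutes. The preceding 5-minute room-temperature reaction used 2 nM LDHA, 0.2 mM sodium pyruvate and 0.06 mM NADH at pH 7.4.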
HepG2 viability = counter-screen for TGF-b inhibitors: cytotoxicity in HepG2 cells; HepG2 CAGA-GFP viability, ATP luminescence, 18 h; Potency, µM (highest dose often 46.1 µM), inactives show top-dose activity change, negative = cytotoxicity, usual class: cytotoxic; 0.76% of 410,000 active; also: potency is read from the fitted curve at half-maximal effect
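CellTiter-Glo luminescence gave cytotoxicity after 18 hours at 37 degrees C. The cells were HepG2 CAGA-GFP in 1% FBS DMEM, stimulated with 500 pg/mL TGF-beta after compound addition. %Activity was normalised to no-cell wells (complete cell-killing) and DMSO (no toxicity), and curves were fitted and classified.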
ATXN viability = reduces viability in counter-screen for ATXN expression inhibitors. 0.49% of 400,000 active. Potency, µM (highest dose often 56.7 µM), usual class: cytotoxic. S2 cells (HEK-293 line with an ATXN2-luciferase reporter) viability, CellTiter-Fluor protease fluorescence, 24 h; also: potency is read from the fitted curve at half-maximal effect; nearly all actives have a fitted effect of over 40% in size
ATXN2 expr inh = reduces ATXN2 reporter expression in HEK-293 cells | AID 1745845 | HEK-293 ATXN2-luciferase reporter, luminescence, 24 h | Potency, µM (top dose mostly 57 µM), for the others: at the highest dose activity change, negative = inhibition, most hits filed as inhibitors | 0.72% of 360,000 active; also: potency is read from the fitted curve at half-maximal effect; % is scaled to controls: 0 for no effect and ±100 for the full control effect; nearly all actives have a fitted effect of over 55% in size
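qHTS (up to 57 uM final) was run with 24 h compound exposure of reporter cells at 37 °C. Each well was multiplexed: SteadyGlo luminescence measured ATXN2-luciferase expression after a fluorogenic Gly-Phe-AFC viability readout (25 uM final).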
* = called active by the depositor; i = inactive; ? = inconclusive; · = not tested or not shown; ! = not confirmed by another sample; [ ] = dose if it differs, or a comment. Shown are actives, neighbours in structure and some others; about 2.2% of the full set was active somewhere. Unless noted, calls follow the shape of the dose curve; as a rule, active = well fitted curve in the direction sought with a large enough effect; inconclusive = small, poorly fitted or top-dose-only effect, or another doubt; inactive = no such curve, though single readings can be large; an effect the other way counts as inactive or inconclusive.

SMILES | IDH1 R132H inh | TGFb SMAD3 inh | LDHA block | HepG2 viability | ATXN viability | ATXN2 expr inh
COc1cc(C=CC(=O)c2cc(OC)c(OC)c(OC)c2)cc(OC)c1OC | 15% | 11µM* | -6 | -77% | ? | ?
CC1CCC(C(C)C)C(OC(=O)CSc2ccccc2C(=O)O)C1 (centres undefined) | · | · | 13 | · | · | ·
O=C(Nc1ccc2c(c1)OCCO2)N1CCN(c2ccccc2)CC1 | 4% | 0% | 0 | -17% | · | ·
O=C(N/N=C\c1ccc([N+](=O)[O-])o1)C1COc2ccccc2O1 (centres undefined) | 2% | 16µM* | 11 | -146% | i | -31%
COc1cc(/C=N/Nc2nncn2N)ccc1OCc1c(C)no[n+]1[O-] | 21% | 7.1µM* | 16 | 10µM* | i | ·
O=C(c1ccco1)N1N=C(c2ccc(Cl)cc2)CC1(O)C(F)(F)F (centres undefined) | 1% | -10% | -6 | -16% | i | -10%
O=[N+]([O-])c1cc(-c2ncccn2)c([N+](=O)[O-])s1 | 27% | 11µM* | 16 | -96% | · | ?
CCc1ccc2[nH]c(=O)c(CN(Cc3cccnc3)Cc3nnnn3Cc3ccccc3)cc2c1 | · | -13% | 4 | -7% | · | ·
COc1ccc(-c2nc3c(=O)n(C)c(=O)nc-3n(C)n2)cc1 | · | 0.35µM* | 22 | 0.56µM* | · | ·
CCCCCCCCNCCS(=O)(=O)NCc1ccccc1 | 2% | ? | 1 | 16µM* | · | ?
CCOC(=O)C(=Cc1c[nH]c2ccccc12)C(=O)OCC | · | · | 1 | · | · | ·
O=C(CN1C(=O)COc2ccc(S(=O)(=O)NC3CCCC3)cc21)Nc1ccc(Cl)cc1F | 11% | ? | -9 | 16µM* | i | -2%
CC(=O)NCCCNC(=S)NCCCN(Cc1ccc(Cl)cc1)c1ccc(Br)cn1 | · | 16µM* | -21 | 13µM*! | ? | ?
COc1ccc(C(C(=O)NC2CCCCC2)N(C(=O)Cc2c[nH]c3ccccc23)c2ccccc2C)cc1OC (centres undefined) | -1% | -15% | 1 | 13% | ? | -17%
CCc1ccc(S(=O)(=O)ON2C(=O)c3ccccc3C2=O)cc1 | 4% | ? | -2 | -3% | · | 30µM*
CCN(CC)CCNC(=O)C1CCN(S(=O)(=O)c2c(C)noc2/C=C/c2ccccc2F)CC1 | 4% | ? | -1 | 14µM*! | ? | 13µM*
COC(=O)[C@@]1(Cc2ccccc2)[C@H]2C(=O)N(Cc3ccccc3)C(=O)[C@H]2[C@H]2CN=C(SCc3ccccc3)N21 | -8%[38.3 µM] | ? | 0 | -30% | i | -4%
CS(=O)(=O)c1ccc(C(=O)NCC2(N3CCCCC3)CCCCC2)cc1 | 1% | 22% | 0 | -40% | i | -16%
Cc1c(C(=O)Nc2ccc(S(=O)(=O)N(C)C3CCN(C)CC3)cc2)oc2c(Cl)cccc12 | 4% | ? | -9 | -111% | · | 25µM*
O=C1[C@@H]2Cc3c([nH]c4ccccc34)C(c3cccc(Br)c3)N2C(=O)CN1C1CCN(Cc2ccccc2)CC1 (some centres undefined) | -12% | 16µM* | -8 | -44% | ? | ?
Cc1nc2ccccc2n1N | · | · | 5 | · | · | ·
Nc1nc(Nc2ccccc2F)sc1C(=O)c1ccccc1 | -11% | ? | 1 | -30% | ? | -9%
Cc1ccc(NC(=O)CSc2nc3ccccc3c(=O)n2CCCN2CCCCC2)cc1Cl | 11% | ? | -1 | 14µM* | ? | ?
CN1C(=O)NC2(O)C(=O)c3ccccc3C12O (centres undefined) | -3% | -4% | -5 | 10µM* | i | -20%
CCN(CC)CCOc1ccc(/C(=C(/Cl)c2ccccc2)c2ccccc2)cc1 | 9% | ? | 3 | 10µM*! | · | 25µM*!
SMILES | IDH1 R132H inh | TGFb SMAD3 inh | LDHA block | HepG2 viability | ATXN viability | ATXN2 expr inh
Cc1cc(C)c(C#N)c(Sc2nc(C)c([N+](=O)[O-])c(C)c2C#N)n1 | · | ? | -3 | 13µM* | 20µM* | 22µM*
Cc1ccc(-c2nc(CS(=O)CC(=O)NCCN3CCCCCC3)c(C)o2)cc1 (centres undefined) | -5% | 13µM* | -2 | -65% | · | ·
O=C(Nc1ccc(Oc2cccc(C(F)(F)F)c2)nc1)c1ccco1 | 3% | -3% | 0 | -22% | ? | -15%
CCOc1ccccc1-c1c2cc(O)c(=O)cc-2oc2cc(O)c(O)cc12 | 13µM* | 2.8µM* | -10 | -3% | · | ?
Cc1ccc(-n2ncc3c(NCc4ccccc4)ncnc32)cc1Cl | -12% | 16% | -8 | 5% | i | 35%
O=C(NCc1ccccn1)c1cc(-c2ccc(Cl)cc2)oc1C(F)(F)F | 6% | 11µM* | 2 | -100% | ? | -38%
Cc1ccccc1N=Nc1ccc(O)c2ncccc12 | 9% | -14% | -1 | -3% | i | ?
COc1cccc(Nc2nc(C(N)CCc3ccccc3)cs2)n1 (centres undefined) | · | ? | -3 | -91% | ? | 28µM*
COc1ccc2c(-c3ccc(OCCN4CCOCC4)cc3)c(-c3ccccc3OC)sc2c1 | -4% | 6% | -3 | -23% | i | -15%
Cc1cc(OCC(=O)N2CCOCC2)cc2oc(=O)c3ccccc3c12 | 7% | -18% | -9 | -6% | i | -11%
Cc1cc(=O)c2c(C)nn(-c3ccccc3)c2[nH]1 | 0% | -6% | -2 | 5.6µM* | i | 10%
COCC(C)NC(=O)CCS(=O)(=O)c1nc(-c2ccc(OC)cc2)cc(C(F)(F)F)n1 (centres undefined) | 4% | 11µM* | -8 | -110% | ? | ?
CCS(=O)(=O)c1ncc(Cl)c(C(=O)Nc2ccccc2OC)n1 | 14% | 3.5µM* | -2 | -29% | · | ?
CCCc1cc(=O)[nH]c(SCC(=O)N(CC)C2CCS(=O)(=O)C2)n1 (centres undefined) | 8% | 9% | -5 | 0% | i | 6%
COc1ncccc1C(=O)N1CCC(n2nccc2NC(=O)CC(C)C)CC1 | 2% | -2% | -2 | 6% | i | 9%
CC(=O)N1N=C(c2ccncc2)CC1c1ccccc1O (centres undefined) | 0% | ? | -1 | 3% | i | -26%
O=C1c2ccc(Oc3cccc([N+](=O)[O-])c3)cc2C(=O)N1c1ccccn1 | -5% | 7% | 1 | 2% | i | ·
C/C=C1\COC(C(=O)NC)(C(F)(F)F)C=C1C=C1CCCCC1 (centres undefined) | · | 16µM* | · | -59% | · | ·
Cc1cc(NC(=O)c2ccc3c(c2)OCO3)no1 | 1% | 3% | -3 | -11% | i | -6%
CC(=O)C1=C(C)OC(N)=C(C#N)C1c1cc([N+](=O)[O-])ccc1Cl (centres undefined) | 9% | ? | 19 | 6.3µM* | i | -24%
COc1cc2c(NC3CCN(C)CC3)nc(N3CCCN(C)CC3)nc2cc1OCCCN1CCOCC1 | · | 10µM* | 4 | -11% | · | ·

High-throughput results (PubChem)
